Reference: the supplement of paper PMC6555819

How the values were obtained:
Test in all cases: PBM binding z-score (relative to random genomic background probes); higher = stronger binding; sequences stand for … in GC…GCGATTGACAGCGTAGAATGAAGG
[1] = test system: FXR:RXRa (NR concentration 270 nM, RXRa partner concentration 90 nM)
Procedure, shortened: (§1)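 Binding buffer was PBS pH 7.4 with 2% milk, 0.02% Triton X-100, 1 mM DTT, 0.2 mg/mL BSA and 0.4 mg/ml salmon testes DNA. In it, ligand-free nuclear receptor dimers were incubated 1 h on custom Agilent 4×180K protein-binding microarrays carrying double-stranded probes. Antibodies against each partner (one per run) detected binding, and z-scores were calculated against random background probes after regression normalization of scanned fluorescence.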

[2] = test system: LXRa:RXRa (NR concentration 270 nM, RXRa partner concentration 90 nM)
Procedure, shortened: as §1

[3] = test system: LXRa homodimer (NR concentration 270 nM)
Procedure, shortened: as §1

[4] = test system: LXRb:RXRa (NR concentration 270 nM, RXRa partner concentration 90 nM)
Procedure, shortened: as §1

[5] = test system: LXRb homodimer (NR concentration 270 nM)
Procedure, shortened: as §1

[6] = test system: PPARa:RXRa (NR concentration 270 nM, RXRa partner concentration 90 nM)
Procedure, shortened: as §1

[7] = test system: PPARg:RXRa (NR concentration 180 nM, RXRa partner concentration 90 nM)
Procedure, shortened: as §1

[8] = test system: PPARg:RXRa 270nM:90nM, anti-RXR (NR concentration 270 nM, RXRa partner concentration 90 nM)
Procedure, shortened: as §1

[9] = test system: PPARg:RXRa 30nM:10nM, anti-RXR (NR concentration 30 nM, RXRa partner concentration 10 nM)
Procedure, shortened: as §1

[10] = test system: PPARg:RXRa 90nM:30nM, anti-RXR (NR concentration 90 nM, RXRa partner concentration 30 nM)
Procedure, shortened: as §1

| Sequence | PBM binding z-score [1] | PBM binding z-score [2] | PBM binding z-score [3] | PBM binding z-score [4] | PBM binding z-score [5] | PBM binding z-score [6] | PBM binding z-score [7] | PBM binding z-score [8] | PBM binding z-score [9] | PBM binding z-score [10] |
| --- | --- | --- | --- | --- | --- | --- | --- | --- | --- | --- |
| ACTATTAGTTGCCTTAGGGCAACCGATACGACGC | 0.218 | 0.346 | 0.285 | 0.202 | 0.935 | 0.287 | 0.672 | 0.279 | 0.294 | 0.358 |
| GGACCGAGGGCATTCGAGTTGATAGCATGGCGAT | 1.26 | 1.86 | -0.0835 | 0.133 | -1.34 | 0.952 | 0.4 | 0.0586 | -0.851 | -0.483 |
| TAGCCTAGGTCCTTGGGCCAGTATAGTACGCATC | -1.55 | -1.18 | -1.24 | -1.1 | -1.16 | -1.2 | -0.0575 | -0.847 | -0.771 | -0.944 |
| ATCGAACGGTCGTGAGGTGAGTATACAGAAAGGC | 0.0725 | -0.0756 | -0.243 | -0.299 | -0.457 | 0.134 | 0.66 | -0.0797 | -0.119 | -0.0767 |
| CTCGAAAGGTCGGTTGAGGTGTGTATACGGATAA | 1.83 | 1.28 | -0.285 | 1.05 | 0.0615 | 2.13 | 0.162 | 0.619 | -0.0568 | 0.492 |
| GCAGACAGGTGAACCGCAGGTAACTCAGGGTGGC | 0.339 | 0.437 | -0.44 | 0.125 | -1.15 | 1.77 | 0.554 | 0.309 | -0.52 | 0.0575 |
| CCAGACAGGTGAGAAGGTAACTCAACCTCGATTA | -0.191 | 0.167 | 0.188 | 0.347 | -0.388 | 0.894 | 0.669 | 0.515 | 0.064 | 0.437 |
| CGTCCAAGGTCAAAGGTCAGTCAAGAGATGACGG | 8.41 | 6.97 | 3.05 | 6.77 | 1.83 | 7.07 | 10.9 | 8.99 | 7.83 | 9.18 |
| ATCTCTAGTTAAGACTCAGTTCAGTGAAGAACGC | 0.381 | 0.546 | 0.699 | 0.459 | 0.922 | -0.0115 | -0.0269 | 0.419 | 0.293 | 0.347 |
| GCTGCTAGGTCAGGTTAGTCAGCTAACGGGTACG | 1.16 | 0.852 | -0.246 | 0.282 | -0.367 | 1.51 | 0.774 | 1.17 | -0.493 | 0.602 |
| CCGACTAGGGCAAAGGTTACCATACTCAGTACGA | 2.31 | 2.04 | 0.518 | 2.49 | -0.304 | 6.31 | 11.2 | 8.96 | 9.02 | 9.62 |
| AGAATGAAGTTAAGATCAGGGAAACAGAATACAT | -0.542 | -0.312 | -0.0829 | -0.14 | -0.44 | -0.111 | 0.991 | 0.0665 | 0.0605 | 0.34 |
| CAAACTAGGTCACGGAGGTCAAAGTCCGTGCGTA | 7.4 | 6.23 | 6.45 | 5.9 | 1.36 | 6.83 | 10.4 | 8.3 | 7.09 | 8.25 |
| GCTATTAGTTGAAATGGCAACCGAATGATTCTCG | -0.365 | -0.424 | -0.152 | -0.394 | -0.166 | -0.14 | 0.344 | 0.398 | 0.213 | 0.114 |
| CGAACTATGTCATCCAGGACAGTGAATACATTGA | 0.102 | -0.0297 | 0.258 | 0.236 | 0.0323 | 1.01 | 1.11 | 1.06 | 0.663 | 0.773 |
| TCTTGTAGCTCAACAGGAGGTTAAGAAAGATCGA | -0.163 | 0.472 | -0.218 | 0.222 | -0.709 | 0.659 | -0.365 | 0.868 | 2.01 | 1.4 |
| ATCTCTGGGTAAAGTTCAGTGAAAGATCGATAGA | 1.19 | 1.87 | 1.6 | 1.39 | 1.23 | 2.87 | 4.06 | 5.26 | 3.21 | 4.78 |
| GCTCGGAGGACAAGGTCATAGCTTTGTCCGTAGA | 4.1 | 3.71 | 0.47 | 2.77 | -0.053 | 4.08 | 2.43 | 3.37 | 0.472 | 2.08 |
| AGAATGAGGTTACCAAAGATCAAGGAAACGCTTG | 2.13 | 7.01 | 0.25 | 4.24 | -0.325 | 3.7 | 2.89 | 3.09 | 1.08 | 2.26 |
| TGCCAAAGTTCAAAGGTAACGTAAGTATCCACAC | 7.28 | 6.4 | 4.65 | 4.85 | 1.81 | 5.9 | 7.61 | 7.16 | 4.42 | 6.78 |
| ATCTCTAGGTAAGACTCAGTTCGGTGAAGAACGC | 0.336 | 0.318 | 0.624 | 0.144 | 0.85 | -0.0565 | -0.0259 | 0.127 | -0.00912 | 0.104 |
| TGGAGTAGGTTACCAATGGGGCATTCAGCTTTCT | -0.0639 | 1.5 | -0.0874 | 1.12 | 0.179 | 1.61 | 1.8 | 2.14 | 0.743 | 1.59 |
| CTTTACGGGTCACGAGGTTATAGCACGACGAGCG | 7.21 | 5.4 | 1.34 | 4.38 | 0.444 | 6.35 | 8.06 | 7.02 | 4.31 | 6.25 |
| TCGAGTAGGGTAGGGGCATTCAGAATGGCGTCGA | 0.264 | 0.12 | 0.0875 | 1.16 | 1.6 | 0.956 | 0.642 | 1.82 | 1.02 | 1.4 |
